Test systems include NCI-H23 lung; NCI-H226 lung; NCI-H322M lung; HOP-62 NSCLC; NCI-H460 lung; HOP-92 NSCLC; NCI-H522 lung; A549/ATCC NSCLC; 786-0 renal; COLO 205 colon.
Assay in all cases: NCI-60 one-dose screen, 48 h (100 = growth as untreated, 0 = no growth, -100 = all killed)
Settings in all cases: 10 µM unless noted

The panel holds about 83,000 compounds, 20% with a hit somewhere; the sample as a whole holds those more often.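 The endpoint reported here, percent growth, reads 100 for growth as untreated, 0 for no net growth and -100 for all cells dead.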 Unmarked numbers belong to inactive results. The source made the active and inactive calls. Rule for the calls: active = growth percent below 10; inactive = the rest.

With `CCOC(=O)c1cnc2c(N=Nc3ccc(OC)cc3)c(N)nn2c1N`, the growth with NCI-H23 lung was 98.8%; in the experiment with NCI-H226 lung, 99.7%; with NCI-H322M lung it was 97.9%; with HOP-62 NSCLC it was 104%; in the experiment on NCI-H460 lung, 103%; in the experiment with HOP-92 NSCLC, 113%. Further, the growth in the experiment with NCI-H522 lung was 86.8%; in the experiment with A549/ATCC NSCLC, 95%; in the experiment on 786-0 renal it was 104%; in the experiment on COLO 205 colon, 106%.
`C=CCOC(=O)C1=C(C)N(CC)C(=O)NC1c1c(Cl)n(C)c2ccccc12` (stereo not given): the growth was 96% in the experiment with NCI-H23 lung; 106% in the experiment on NCI-H226 lung; 78.8% with NCI-H322M lung; 103% with HOP-62 NSCLC; 99% in the experiment on NCI-H460 lung; 68.1% with HOP-92 NSCLC. Also, the growth was 85.3% with NCI-H522 lung, 87.6% with A549/ATCC NSCLC, 95.7% in the experiment with 786-0 renal and 108% in the experiment with COLO 205 colon.
Take `COC(=O)c1c2c(c(C)[n+]([O-])c1C)C(=O)C(NCc1ccc(OC)cc1)=CC2=O`: the growth is 27.5% in the experiment on NCI-H23 lung; 81.7% in the experiment with NCI-H226 lung; 6.55% (active) in the experiment on NCI-H322M lung; 47.7% in the experiment with HOP-62 NSCLC; 10.2% with NCI-H460 lung; 36.9% with HOP-92 NSCLC. Moreover, the growth with NCI-H522 lung was -5.69% (active); in the experiment on A549/ATCC NSCLC, 4.4% (active); in the experiment on 786-0 renal, 54.2%; in the experiment with COLO 205 colon it was -45.2% (active).
For `CNC1=CC(=O)c2c(C(=O)OC)c(C)[n+]([O-])c(C)c2C1=O`, the growth with NCI-H23 lung is 40%; with NCI-H226 lung, 82.1%; in the experiment on NCI-H322M lung, 71.9%; in the experiment on HOP-62 NSCLC, 97.9%; in the experiment with NCI-H460 lung it was 28.2%; in the experiment on HOP-92 NSCLC, 106%. The growth is 23.3% in the experiment on NCI-H522 lung, 55.3% in the experiment on A549/ATCC NSCLC, 97.9% in the experiment with 786-0 renal and 8.07% (active) in the experiment on COLO 205 colon.
In the case of `O=C(O)c1cn(C2CC2)c2cc(N3CCN(C(=O)Nc4nc(-c5ccc(Br)cc5)cs4)CC3)c(F)cc2c1=O`, the growth was 12.4% in the experiment with NCI-H23 lung; 18.9% in the experiment on NCI-H226 lung; 6.95% (active) in the experiment on NCI-H322M lung; 21.8% in the experiment on HOP-62 NSCLC; 10.4% in the experiment with NCI-H460 lung; -8.59% (active) in the experiment on HOP-92 NSCLC. Moreover, the growth is 5.78% (active) in the experiment on NCI-H522 lung, 14.3% in the experiment with A549/ATCC NSCLC, 27.3% in the experiment on 786-0 renal and 24.2% with COLO 205 colon.
For `O=C1/C(=C/c2ccc(F)cc2)CN(C(=O)C(Cl)Cl)C/C1=C\c1ccc(F)cc1`, the growth with NCI-H23 lung was -48.1% (active); with NCI-H226 lung it was 0.691% (active); in the experiment on NCI-H322M lung, -63% (active); in the experiment with HOP-62 NSCLC it was -19.1% (active); in the experiment with NCI-H460 lung, -78% (active); in the experiment with HOP-92 NSCLC it was -48% (active). Moreover, the growth with NCI-H522 lung is -58.1% (active); with A549/ATCC NSCLC, -31.8% (active); with 786-0 renal it was -56.2% (active); with COLO 205 colon, -70.2% (active).
For `O=C1/C(=C\c2cccc3nccnc23)SC(=S)N1CCc1ccc(O)cc1`, the growth was 93.7% with NCI-H23 lung; 95.4% in the experiment on NCI-H226 lung; 96.4% in the experiment with NCI-H322M lung; 99.5% in the experiment with HOP-62 NSCLC; 105% in the experiment on NCI-H460 lung; -0.0093% (active) with HOP-92 NSCLC. Also, the growth was 81.9% with NCI-H522 lung, 100% in the experiment with A549/ATCC NSCLC, 94.8% in the experiment on 786-0 renal and 118% with COLO 205 colon.
Consider `CCOC(=O)c1c(C)nc2c(c1N)/C(=C/c1ccc(OC)cc1)C(=O)N2Cc1ccccc1`, for which the growth with NCI-H23 lung was 59.2%; in the experiment on NCI-H226 lung, 86.1%; in the experiment on NCI-H322M lung, 74.9%; in the experiment on HOP-62 NSCLC it was 58.1%; in the experiment on NCI-H460 lung, 41.1%; with HOP-92 NSCLC, 45%. The growth in the experiment with NCI-H522 lung was 66.3%; with A549/ATCC NSCLC it was 63.4%; in the experiment with 786-0 renal, 64.4%; in the experiment with COLO 205 colon, 73.7%.
As for `O=c1ccc(=O)n(-c2nc(-c3ccc([N+](=O)[O-])cc3)cs2)[nH]1`, the growth was 90.7% in the experiment with NCI-H23 lung; 96.3% in the experiment on NCI-H226 lung; 104% in the experiment with NCI-H322M lung; 107% with HOP-62 NSCLC; 102% in the experiment with NCI-H460 lung; 103% in the experiment on HOP-92 NSCLC. Moreover, the growth is 95.8% in the experiment on NCI-H522 lung, 88.9% with A549/ATCC NSCLC, 81.3% in the experiment with 786-0 renal and 105% in the experiment on COLO 205 colon.
`Cc1cccc[n+]1C1c2ccccc2-c2ccccc21`: the growth in the experiment on NCI-H23 lung was 103%; with NCI-H226 lung, 96.1%; with NCI-H322M lung, 107%; in the experiment with HOP-62 NSCLC, 70.5%; in the experiment on NCI-H460 lung, 106%; with HOP-92 NSCLC, 68.9%. In addition, the growth with NCI-H522 lung was 57.9%; with A549/ATCC NSCLC, 78.8%; in the experiment on 786-0 renal, 90.7%; in the experiment with COLO 205 colon, 75.3%.
As to `CN1C(=O)/C(=C2\SC(=Nc3ccccc3)N(Nc3ccccc3)C2=O)c2ccccc21`, the growth in the experiment on NCI-H23 lung is 94.1%; in the experiment on NCI-H226 lung, 93.8%; with NCI-H322M lung it was 95.4%; in the experiment with HOP-62 NSCLC, 88.1%; in the experiment on NCI-H460 lung it was 101%; with HOP-92 NSCLC, 100%. For the same compound, the growth in the experiment on NCI-H522 lung was 94.5%; with A549/ATCC NSCLC, 98.6%; with 786-0 renal, 107%; with COLO 205 colon it was 112%.
As for `Clc1ccc(-c2cc(-c3ccccc3)nc(NCCNc3ccnc4cc(Cl)ccc34)n2)cc1`, the growth in the experiment with NCI-H23 lung was 74.3%; in the experiment on NCI-H226 lung, 78.5%; in the experiment with NCI-H322M lung it was 44.6%; in the experiment on HOP-62 NSCLC it was 81.2%; with NCI-H460 lung, -51.6% (active); with HOP-92 NSCLC it was 31.8%. Also, the growth in the experiment on NCI-H522 lung is -35.9% (active); in the experiment on A549/ATCC NSCLC it was 36.3%; in the experiment with 786-0 renal, -90.9% (active); with COLO 205 colon it was -81.2% (active).
As to `NNCCc1ccc(NC(=O)CCCc2ccc(C(=O)Nc3ccccc3N)cc2)cc1`, the growth in the experiment with NCI-H23 lung is 76.5%; with NCI-H226 lung it was 74.3%; with NCI-H322M lung, 87%; with HOP-62 NSCLC, 69.6%; in the experiment on NCI-H460 lung, 66.3%; with HOP-92 NSCLC, 31.2%. Moreover, the growth was 13.1% in the experiment on NCI-H522 lung, 85.4% in the experiment on A549/ATCC NSCLC, 81.6% in the experiment with 786-0 renal and 75.6% in the experiment with COLO 205 colon.

The values above are taken from PubChem BioAssay (NCI).
